The results in this text go back to PubChem BioAssay (Tox21).

Experiment [1] is described as follows: Nuclear factor erythroid 2-related factor 2/antioxidant responsive element (Nrf2/ARE) small molecule agonists: qHTS cell viability counter screen in human keratinocytes (AID 1919968; active means well fitted curve in the direction sought with a large enough effect in the repeat runs; an effect the other way counts as inactive or inconclusive; further: nearly all actives have a fitted effect of over 55% in size; further: potency means the concentration at half of the fitted maximal effect). The procedure, abridged: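 Seed 1,500 KeratinoSens cells per well, then incubate 5 h at 37 C/5% CO2. Add compounds in DMSO and incubate 23 h. Add CellTiter-Fluor, wait 1 h and read fluorescence.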

Experiment [2] is described as follows: Nuclear factor erythroid 2-related factor 2/antioxidant responsive element (Nrf2/ARE) small molecule agonists: luciferase reporter gene qHTS assay in human keratinocytes (AID 1919969). Further: nearly all actives have a fitted effect of over 35% in size. Further: potency means the concentration at half of the fitted maximal effect.
The target of experiment [3] is Gonadotropin-releasing hormone receptor (Homo sapiens) (UniProt P30968). The experiment can be described thus: Human gonadotropin-releasing hormone receptor (GnRHR) small molecule agonists, calcium flux assay in GnRHR-HEK293 cells (AID 1920063). Further: nearly all actives have a fitted effect of over 35% in size. A digest of the protocol:
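Cells: HEK293 stably expressing human GnRHR. Steps: overnight (18 h) culture, 1 h calcium dye loading at 37 C, compound addition, kinetic fluorescence read at 480/540 nm. Each compound tested at 15 concentrations in triplicate.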

Experiment [4] addresses KiSS-1 receptor (Homo sapiens) (UniProt Q969F8). The experiment can be described thus: Human kisspeptin (KISS1R) small molecule agonists, calcium flux assay in KISS1R-HEK293 cells (AID 1920064; active means well fitted curve in the direction sought with a large enough effect in the repeat runs; an effect the other way counts as inactive or inconclusive). The procedure, abridged: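 Cells plated and incubated 18 h; dye added, 1 h at 37 C; compounds in DMSO pinned in; signal read at 480/540 nm every second for 3 min. Each compound tested at 15 concentrations in triplicate.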

Experiment [5] in a line: p53 small molecule agonists, cell-based qHTS assay with human liver microsomes (AID 1963577).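 Further: p53 response element beta-lactamase reporter cells with liver microsomes plus NADPH.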 A digest of the protocol: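 Cells carrying a p53-responsive bla reporter were rested 5 h (37 C, 5% CO2) before compound transfer. Human liver microsomes plus NADPH, 0.5 mg/mL final apiece, supplied metabolism during the 16 h 37 C exposure.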
Experiment [6] can be described thus: p53 small molecule agonists, cell-based qHTS assay with human liver microsomes: qHTS cell viability counter screen (AID 1963579). Further: nearly all actives have a fitted effect of over 45% in size. Further: potency means the concentration at half of the fitted maximal effect. The procedure, abridged: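 Seed p53RE-bla cells at 4,000 per well; incubate 5 h at 37 C; add compound, human liver microsomes and NADPH; incubate 16 h at 37 C; add CellTiter-Glo; after 30 min at room temperature, read luminescence.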

A short description of experiment [7]: p53 small molecule agonists, cell-based qHTS assay with rat liver microsomes: qHTS cell viability counter screen (AID 1963580). Further: nearly all actives have a fitted effect of over 45% in size. Further: potency means the concentration at half of the fitted maximal effect. The procedure, abridged: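 HCT-116 p53RE-bla, 4,000 cells/well, 5 h pre-incubation; cpd + rat liver microsomes 0.5 mg/mL + NADPH 0.5 mg/mL (final); 16 h, 37 C; CellTiter-Glo, 30 min RT; luminescence.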
A short description of experiment [8]: p53 small molecule agonists, cell-based qHTS assay: qHTS cell viability counter screen (AID 1963581). Further: nearly all actives have a fitted effect of over 45% in size. A digest of the protocol: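 Cells: HCT-116 with p53 response element-driven beta-lactamase. Treatment: 16 h, 37 C, compounds in DMSO. Read: CellTiter-Glo luminescence after 30 min RT.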
Experiment [9] can be described thus: p53 small molecule agonists, cell-based qHTS assay (AID 1963582; active means well fitted activation curve with a large enough effect in the signal ratio in the repeat runs, not every such curve was filed as active; the % refers to the signal ratio). A digest of the protocol:
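Quantitative HTS in p53RE-bla cells: after a 5 h settling period, compounds delivered in DMSO were left on cells for 16 h at 37 C, and reporter induction was measured as fluorescence following 2 h substrate loading.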

Experiment [10] can be described thus: cAMP Responsive Elements (CRE) small molecule agonists, cell-based qHTS assay (AID 1963590). A digest of the protocol:
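Agonist mode qHTS in CRE-bla HEK 293T cells: compounds dosed from DMSO for 3 h at 37 C/5% CO2, followed by LiveBLAzer B/G FRET substrate for 2 h at room temperature.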

A short description of experiment [11]: cAMP Responsive Elements (CRE) small molecule antagonists, cell-based qHTS assay (AID 1963591; active means well fitted inhibition curve with a large enough effect in the signal ratio in the repeat runs, not every such curve was filed as active; the % refers to the signal ratio; further: potency means the concentration at half of the fitted maximal effect). A digest of the protocol:
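Antagonist mode: test compounds are co-incubated with the adenylyl cyclase activator NKH477 (0.25 uM final) on CRE-bla HEK293T cells for 3 h at 37 °C, followed by LiveBLAzer substrate loading.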

The target in experiment [12] is Beta-2 adrenergic receptor (Homo sapiens) (UniProt P07550). The experiment can be described thus: Adrenergic beta2 receptor (ADRB2) small molecule antagonists, cell-based qHTS assay (AID 1963592). Further: series mostly up to about 92 µM; nearly all actives have a fitted effect of over 50% in size. The procedure, abridged:
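Cells (CHO, stable ADRB2 overexpression) incubated 18-20hr at 37C; compounds added from DMSO; agonist mix (1nM isoproterenol, 100uM IBMX, 25uM Ro-20-1724) added; 0.5hr RT; d2-cAMP and anti-cAMP-cryptate added; 1hr RT; 665/615 nm read.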

The target is the same in experiment [13]. The experiment can be described thus: Adrenergic beta2 receptor (ADRB2) small molecule agonists, cell-based qHTS assay (AID 1963593).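 Further: CHO cells stably overexpressing human ADRB2.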 A digest of the protocol:
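CHO cells stably over-expressing ADRB2 were plated overnight at 37C, then dosed with compounds plus a stimulation mix containing 100uM IBMX and 25uM Ro-20-1724 for 0.5hr at room temperature. cAMP was measured by HTRF competition, 1hr.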

Experiment [14] has as its target D(2) dopamine receptor (Homo sapiens) (UniProt P14416). The experiment can be described thus: Dopamine D2 receptor (DRD2) small molecule agonists, cell-based qHTS assay (AID 1963594). Further: nearly all actives have a fitted effect of over 35% in size. A digest of the protocol: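 cAMP accumulation in DRD2-HEK293 cells measured by HTRF after 1 h detection; compounds added 10 min before NKH477 (200nM […]) forskolin-analogue stimulation, 30 min at room temperature, with Ro20-1724 present at 0.1 mM final.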

The target is the same in experiment [15]. The experiment can be described thus: Dopamine D2 receptor (DRD2) small molecule antagonists, cell-based qHTS assay (AID 1963595; active means well fitted inhibition curve with a large enough effect in the signal ratio in the repeat runs, with a control signal flat; the % refers to the signal ratio). A digest of the protocol:
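Cells were plated and grown for 24 h at 37 °C. Ro20-1724 (0.1 mM final) went in first, then compound for 10 min. NKH477 (200 nM) with quinpirole (12 nM) followed for 30 min at RT, then HTRF detection reagents for 1 h.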

The target of experiment [16] is 5-hydroxytryptamine receptor 2A (Homo sapiens) (UniProt P28223). The experiment can be described thus: 5-hydroxytryptamine receptor 2A (HTR2A) small molecule antagonists, cell-based qHTS assay (AID 1963586). Further: nearly all actives have a fitted effect of over 45% in size. A digest of the protocol:
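Antagonist-mode intracellular calcium assay: DOI (4 nM) added after 5 min compound pre-incubation at room temperature to dye-loaded HTR2A-CHO cells. Fluorescence followed for 3 min, sampled every second.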

Experiment [17] shares this target. The experiment can be described thus: 5-hydroxytryptamine receptor 2A (HTR2A) small molecule agonists, cell-based qHTS assay (AID 1963587). Further: nearly all actives have a fitted effect of over 30% in size. Further: potency means the concentration at half of the fitted maximal effect. The procedure, abridged: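 Kinetic calcium-flux fluorescence (2 min, 1 sec intervals) after compound addition in agonist mode. HTR2A-CHO cells were cultured 18 h, then dye-loaded 1 h at 37 C.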
Experiment [18] deals with Muscarinic acetylcholine receptor M1 (Homo sapiens) (UniProt P11229). The experiment can be described thus: Cholinergic receptor muscarinic 1 (CHRM1) small molecule antagonists, cell-based qHTS assay (AID 1963588). Further: nearly all actives have a fitted effect of over 40% in size. The procedure, abridged: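 CHRM1-CHO calcium-flux assay, antagonist mode. Cells were seeded 18 h, dye-loaded 1 h at 37 C and given compound for 5 min at RT, then acetylcholine was added at 50nM. FDSS fluorescence was read 3 min; 15 concentrations, three runs.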

Experiment [19] shares this target. The experiment can be described thus: Cholinergic receptor muscarinic 1 (CHRM1) small molecule agonists, cell-based qHTS assay (AID 1963589). Further: nearly all actives have a fitted effect of over 35% in size. The procedure, abridged:
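Agonist-mode qHTS in CHO cells stably carrying human muscarinic M1. Intracellular calcium is tracked by fluorescence every second after compound transfer; each compound runs at 15 concentrations in three independent runs.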

Several values for one entry are separate records, joined by “and”; a condition that tells them apart may be missing. Equal values may be shown once. Inconclusive results are not listed. Some compounds were tested as several samples or in several runs, with calls that do not always agree. Activity calls are given as the source filed them. Unless noted, the call rests on the fitted dose curve.

Sequence of KiSS-1 receptor (Homo sapiens) (Q969F8 whole entry, looked up): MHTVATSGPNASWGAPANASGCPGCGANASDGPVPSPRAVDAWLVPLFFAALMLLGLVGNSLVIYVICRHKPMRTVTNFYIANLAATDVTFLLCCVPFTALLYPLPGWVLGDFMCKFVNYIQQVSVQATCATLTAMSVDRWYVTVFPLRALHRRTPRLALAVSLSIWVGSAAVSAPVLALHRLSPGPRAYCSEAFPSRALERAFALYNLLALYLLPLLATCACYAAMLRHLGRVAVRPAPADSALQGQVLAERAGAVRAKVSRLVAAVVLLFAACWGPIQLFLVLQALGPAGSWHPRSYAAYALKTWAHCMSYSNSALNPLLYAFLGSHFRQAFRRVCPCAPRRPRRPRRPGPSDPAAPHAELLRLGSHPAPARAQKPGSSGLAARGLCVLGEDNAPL
Sequence of D(2) dopamine receptor (Homo sapiens) (P14416 whole entry, looked up): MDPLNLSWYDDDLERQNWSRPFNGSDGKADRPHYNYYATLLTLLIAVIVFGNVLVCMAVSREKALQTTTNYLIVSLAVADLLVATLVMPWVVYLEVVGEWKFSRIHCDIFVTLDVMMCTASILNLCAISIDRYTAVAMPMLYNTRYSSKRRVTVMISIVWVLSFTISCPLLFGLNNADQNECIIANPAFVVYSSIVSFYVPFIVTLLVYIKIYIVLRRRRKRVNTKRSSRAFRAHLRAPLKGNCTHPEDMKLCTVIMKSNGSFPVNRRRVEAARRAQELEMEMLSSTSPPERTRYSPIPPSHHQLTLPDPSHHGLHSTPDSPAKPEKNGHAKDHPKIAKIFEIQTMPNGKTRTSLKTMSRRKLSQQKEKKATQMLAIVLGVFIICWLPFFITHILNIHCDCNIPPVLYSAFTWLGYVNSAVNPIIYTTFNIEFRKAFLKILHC
Sequence of Gonadotropin-releasing hormone receptor (Homo sapiens) (P30968 whole entry, looked up): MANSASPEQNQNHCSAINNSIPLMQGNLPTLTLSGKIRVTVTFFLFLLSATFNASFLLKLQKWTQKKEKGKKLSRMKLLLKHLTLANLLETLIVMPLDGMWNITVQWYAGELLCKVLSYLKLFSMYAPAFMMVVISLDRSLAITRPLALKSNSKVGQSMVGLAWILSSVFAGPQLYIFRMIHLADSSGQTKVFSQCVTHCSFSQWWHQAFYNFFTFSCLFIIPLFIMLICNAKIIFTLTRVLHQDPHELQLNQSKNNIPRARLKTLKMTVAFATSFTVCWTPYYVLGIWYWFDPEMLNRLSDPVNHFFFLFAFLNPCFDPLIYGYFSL
Sequence of Beta-2 adrenergic receptor (Homo sapiens) (P07550 whole entry, looked up): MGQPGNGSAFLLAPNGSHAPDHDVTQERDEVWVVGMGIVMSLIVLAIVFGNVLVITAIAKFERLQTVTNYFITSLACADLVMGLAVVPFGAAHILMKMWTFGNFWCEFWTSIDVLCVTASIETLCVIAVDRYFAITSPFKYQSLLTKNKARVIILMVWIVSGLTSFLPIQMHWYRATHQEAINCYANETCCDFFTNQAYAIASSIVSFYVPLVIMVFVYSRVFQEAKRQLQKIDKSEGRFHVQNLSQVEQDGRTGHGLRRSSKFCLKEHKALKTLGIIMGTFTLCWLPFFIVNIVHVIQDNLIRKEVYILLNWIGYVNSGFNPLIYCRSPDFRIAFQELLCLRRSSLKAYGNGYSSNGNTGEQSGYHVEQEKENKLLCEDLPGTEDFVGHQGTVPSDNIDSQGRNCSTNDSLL
Sequence of 5-hydroxytryptamine receptor 2A (Homo sapiens) (P28223 whole entry, looked up): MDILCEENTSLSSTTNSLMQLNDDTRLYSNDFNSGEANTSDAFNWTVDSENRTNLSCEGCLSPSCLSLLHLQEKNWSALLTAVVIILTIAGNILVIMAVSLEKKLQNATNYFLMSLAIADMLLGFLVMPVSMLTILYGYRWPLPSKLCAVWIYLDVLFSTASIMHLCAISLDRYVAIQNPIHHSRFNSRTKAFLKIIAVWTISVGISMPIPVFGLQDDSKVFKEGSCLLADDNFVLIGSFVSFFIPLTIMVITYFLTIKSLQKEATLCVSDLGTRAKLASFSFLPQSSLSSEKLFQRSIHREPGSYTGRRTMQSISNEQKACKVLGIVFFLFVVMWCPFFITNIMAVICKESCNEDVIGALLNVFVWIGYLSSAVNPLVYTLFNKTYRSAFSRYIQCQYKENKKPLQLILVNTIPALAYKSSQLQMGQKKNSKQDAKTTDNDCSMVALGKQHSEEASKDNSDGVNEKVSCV
Sequence of Muscarinic acetylcholine receptor M1 (Homo sapiens) (P11229 whole entry, looked up): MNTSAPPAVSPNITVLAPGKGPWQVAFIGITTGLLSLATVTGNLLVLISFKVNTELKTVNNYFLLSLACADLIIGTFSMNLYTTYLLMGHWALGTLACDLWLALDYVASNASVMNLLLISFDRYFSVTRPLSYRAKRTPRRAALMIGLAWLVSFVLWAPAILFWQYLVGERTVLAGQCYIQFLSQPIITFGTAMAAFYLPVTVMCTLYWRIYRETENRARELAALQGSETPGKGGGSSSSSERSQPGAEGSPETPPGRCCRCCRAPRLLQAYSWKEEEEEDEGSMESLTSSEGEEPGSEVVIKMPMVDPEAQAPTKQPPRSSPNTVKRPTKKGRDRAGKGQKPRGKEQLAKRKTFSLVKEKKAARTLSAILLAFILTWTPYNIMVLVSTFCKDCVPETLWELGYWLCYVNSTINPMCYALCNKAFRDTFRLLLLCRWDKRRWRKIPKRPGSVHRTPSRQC

For the molecule `CC[C@H]1CN2CCc3cc(OC)c(OC)cc3[C@@H]2C[C@@H]1C[C@H]1NCCc2cc(OC)c(OC)cc21`, the Potency in experiment [1] was 274 nM (active); in experiment [11] it was 1680 nM (active). The Potency entry in experiment [2], in experiment [3], in experiment [4], in [5], in experiment [6] and in experiment [7] was “inactive” throughout. For the same molecule, the Potency result in experiment [8], in experiment [9], in experiment [10], in experiment [12], in [13] and in experiment [14] was “inactive” throughout. The Potency result in [15] is “inactive”.
For the molecule `CCCCCCC1(C)CCC(=O)O1` (configuration not stated), the Potency result in experiment [1], in experiment [2], in [3], in experiment [4], in experiment [5] and in experiment [6] was “inactive” throughout. For the same molecule, the Potency result in [7], in [8], in [9], in experiment [16], in [17] and in experiment [18] was “inactive” each time. Moreover, the Potency entry in experiment [19], in experiment [10], in [12], in experiment [13], in experiment [14] and in [15] was “inactive” each time.
In the case of `CCC1COC(=O)O1` (configuration not stated), the Potency result in experiment [1], in experiment [2], in experiment [3], in experiment [4], in experiment [5] and in experiment [6] was “inactive” in each case. Besides, the Potency result in experiment [7], in [8], in [9], in [16], in [17] and in experiment [18] was “inactive” throughout. For the same molecule, the Potency result in experiment [19], in [10], in experiment [11], in [12], in experiment [13] and in experiment [14] was “inactive” in each case. Further, the Potency entry in [15] is “inactive”.
`CN(C)C(=S)SC(=S)N(C)C`: the Potency is 1.11 µM (active) and 1.09 µM (active) in [1]; 41.8 µM (active) and inactive in experiment [6]; 16.6 µM (active) and 5.76 µM (active) in experiment [7]; 50.2 µM (active) and inactive in [17]. Besides, the Potency result in [2], in [3], in experiment [4], in experiment [5], in experiment [8] and in [9] was “inactive” in each case. For the same molecule, the Potency result in experiment [16], in experiment [18], in [19], in [10] and in experiment [13] was “inactive” throughout.
For the molecule `O=C1OC(=O)c2c(Cl)c(Cl)c(Cl)c(Cl)c21`, the Potency entry in [1], in experiment [2], in [3], in experiment [4], in [5] and in experiment [6] was “inactive” throughout. Besides, the Potency result in experiment [7], in experiment [8], in [9], in experiment [16], in [17] and in experiment [18] was “inactive” each time. Also, the Potency result in experiment [19], in experiment [10], in [11], in experiment [12], in experiment [13] and in experiment [14] was “inactive” throughout. In addition, the Potency result in experiment [15] was “inactive”.
For `N=C(N)c1ccccc1`, the Potency entry in experiment [1], in experiment [2], in [3], in experiment [4], in experiment [5] and in experiment [6] was “inactive” in each case. Also, the Potency result in [7], in experiment [8], in [9], in experiment [16], in [17] and in experiment [18] was “inactive” in each case. Moreover, the Potency result in experiment [19], in [10], in experiment [11], in [12], in experiment [13] and in experiment [14] was “inactive” throughout. The Potency result in experiment [15] is “inactive”.
For `Cc1occc1SSc1ccoc1C`, the Potency result in [1], in experiment [3], in [4], in [5], in experiment [6] and in experiment [7] was “inactive” in each case. The Potency entry in experiment [8], in [9], in experiment [16], in experiment [17], in experiment [18] and in [19] was “inactive” in each case. Also, the Potency result in [11] and in experiment [12] was “inactive” in each case. Further, in experiment [2], the Potency was 61100 nM (active).
As for `SCCSCCS`, the Potency entry in [1], in experiment [2], in experiment [3], in experiment [4], in experiment [5] and in experiment [6] was “inactive” throughout. Further, the Potency result in [7], in experiment [8], in experiment [16], in experiment [17], in experiment [18] and in [19] was “inactive” in each case. Also, the Potency result in [10], in experiment [11], in experiment [12], in experiment [13] and in [15] was “inactive” each time.
